Shiga inhibitor: inhibitors of Shiga toxin in Vero cells | Vero cells, Shiga toxin protein synthesis inhibition reporter | inhibition, % at 38.7 µM | actives 9.2% (n = 290,000) | AID 2315; in the data active = inhibition mostly above about 28%, no sharp cut-off; inactive = mostly below about 43%; also: 0% is about no effect
NS1 function inh: blocks influenza NS1 protein function. Potency, µM (top dose mostly 46.1 µM), for inactives: top-dose activity, positive = more growth. actives 0.4% (n = 270,000); calls by dose curve; also: potency is read from the fitted curve at half-maximal effect; actives are rising curves; nearly all actives have a fitted effect of over 50% in size
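OD600 was taken as the measure of yeast growth restored by compound in an NS1-expressing S. cerevisiae strain. Cells had been washed out of glucose medium and diluted 1:100 into galactose -URA medium, pH 6.0.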
FBPA Giardia inh: inhibitors of Giardia lamblia fructose-1,6-bisphosphate aldolase. actives 0.71% (n = 290,000). purified Giardia FBPA. Potency, µM (doses to about 59.6 µM), inactives show at the top dose activity, negative = inhibition, actives largely listed as inhibitors. AID 2451; also: potency is read from the fitted curve at half-maximal effect; % is scaled to controls: 0 for no effect and ±100 for the full control effect; nearly all actives have a fitted effect of over 55% in size
Target sequence (A8B2U2 whole entry, looked up): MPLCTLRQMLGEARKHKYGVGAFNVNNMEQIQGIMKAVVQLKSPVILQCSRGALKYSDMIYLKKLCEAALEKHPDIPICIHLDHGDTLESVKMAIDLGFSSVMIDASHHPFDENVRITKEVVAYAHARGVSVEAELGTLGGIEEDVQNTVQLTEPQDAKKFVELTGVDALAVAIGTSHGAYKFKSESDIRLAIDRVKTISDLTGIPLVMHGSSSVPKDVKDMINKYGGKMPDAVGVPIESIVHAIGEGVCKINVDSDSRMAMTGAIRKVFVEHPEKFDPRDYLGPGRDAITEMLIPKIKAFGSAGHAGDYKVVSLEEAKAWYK
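40 nM FBPA preincubated 10 min at RT with compound (up to 57.5 uM final), then substrate plus GAPDH/TPI/NAD/arsenate coupling and diaphorase/resazurin added. Fluorescence read after 20 min at RT, 525/598 nm.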
LmPK inhibitor: LmPK (Leishmania mexicana) enzyme inhibition. Q27686. purified LmPK, Kinase-Glo ATP luminescence, 1 h. Potency, µM (highest dose often 57.5 µM), for the others: top-dose activity change, negative = inhibition, hits mostly inhibitors. actives 0.37% (n = 290,000); also: potency is read from the fitted curve at half-maximal effect; % is scaled to controls: 0 for no effect and ±100 for the full control effect
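Purified LmPK (0.1 nM) with 0.5 mM PEP and 0.1 mM ADP in imidazole buffer pH 7.2 with MgCl2/KCl, 1 h at room temperature. ATP formed was read by luciferase luminescence and normalized to no-enzyme and uninhibited controls.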
CHX counter: counter-screen for Shiga toxin inhibitors: cycloheximide protein synthesis inhibition. max response, %. actives 12% (n = 300,000). AID 2314. cell reporter, cycloheximide protein synthesis inhibition counterscreen; in the data active = max response mostly above about 13%, no sharp cut-off; inactive = mostly below about 14%; also: read at 38.3 µM for the half of the compounds with a filed dose; 0% is about no effect
* = called active by the depositor; ? = inconclusive; / = no result given; + = active, no number; [ ] = dose if it differs, or a comment. An excerpt weighted towards active compounds, which were near 14% of everything screened. Unless noted, calls follow the shape of the dose curve; as a rule, active = well fitted curve in the direction sought with a large enough effect; inconclusive = small, poorly fitted or top-dose-only effect, or another doubt; inactive = no such curve, though single readings can be large; an effect the other way counts as inactive or inconclusive.

SMILES | Shiga inhibitor | NS1 function inh | FBPA Giardia inh | LmPK inhibitor | CHX counter
CC(C)(C)C(=O)Nc1cccc(C(=O)c2cccc(NC(=O)C(C)(C)C)c2)c1 | -8 | 0% | -2% | 7% | -3
O=C(O)c1cccc(OCc2ccccc2Cl)c1 | 122* | -121% | 21% | -17% | 111*
CC(=O)c1sc2nsc(SCCN3CCCC3)c2c1N | 31 | 7% | -14% | 3% | 20*
O=c1cc(-c2ccccc2)[nH]c2ccc(Cl)cc12 | + | / | -4%[89.2 µM] | / | 44*
Cc1ccc(-n2c(C)cc(C(=O)CN3CCOCC3)c2C)cc1 | 85* | / | 0% | -4% | 46*
COc1ccc(Oc2ncc3nc(C)c(=O)n(CCC#N)c3n2)cc1 | / | / | -11% | / | /
C#C[C@]1(OC(C)=O)CC[C@H]2[C@@H]3CCC4=CC(=O)CC[C@@H]4[C@H]3CC[C@@]21C | -5 | / | 12% | / | 6
O=Cc1ccc(OCc2cccc(C(F)(F)F)c2)cc1O | 11 | -2% | 3% | ? | 12
NC(=O)c1ccsc1NC(=O)COc1ccccc1 | 86* | -59% | -4% | ? | 42*
O=C(O)c1ccc(Cl)c(S(=O)(=O)Nc2ccccc2Cc2ccccc2)c1 | -5 | 22% | 14% | 0% | -2
Cc1ccc(NS(=O)(=O)c2c(C)[nH]c(C)c2C(=O)N2CCCCC2)cc1Cl | -5 | 1% | 13% | 0% | 7
C(=N\NC1=NCCCCC1)/c1c[nH]c2ccccc12 | 32 | -2% | -15% | 3% | 21*
CCOC(=O)N1CCN(C(=O)c2sc3nc(-c4ccc(F)cc4)cn3c2C)CC1 | -11 | -8% | -1% | 5% | -5
Nc1nc2ccc(C(=O)N3CCCCC3)cc2s1 | -2 | 3% | / | -3% | -2
Cc1ccc(C(=O)O/N=C(\N)c2cccnc2)cc1[N+](=O)[O-] | 18* | -8% | -1% | -2% | 78*
O=C1CCCN1CCCNc1nc2c(S(=O)(=O)c3ccccc3)nnn2c2ccc(Cl)cc12 | -6 | 17% | 19% | 2% | 10
Cc1cc(C(=O)Nc2c[nH]c(=O)[nH]c2=O)ccc1[N+](=O)[O-] | 5 | / | -1% | -4% | 16
COC(=O)COc1ccc(C(=O)OC)cc1 | -8 | -63% | -4% | -2% | -3
CCN1CCN(C(=S)NCCc2ccccc2)CC1 | 43* | -10% | ? | -6% | 24*
c1ccc(Cn2c(NCc3ccccn3)nc3ccccc32)cc1 | 3 | / | -1% | 1% | -2
CC(CCc1ccccc1)N1CCN(C)CC1 (stereo unspecified) | -5 | 6% | ? | -7% | 1
O=C(CN1C(=O)S/C(=C/c2ccc(N3CCOCC3)cc2)C1=O)N1CCOCC1 | 36* | 4% | 4% | -1% | 17*
COCCn1c(-c2ccc(Br)cc2)csc1=Nc1cccnc1 | 2 | / | -3% | 9% | -1
Cc1ccc(NC(=O)CN(Cc2ccco2)Cc2ccccc2O)cc1C | 59* | -19% | 2% | -1% | 26*
O=C(Cc1cccs1)Nc1nc(-c2ccccc2)cs1 | 29 | -53% | -5% | 1% | 10
SMILES | Shiga inhibitor | NS1 function inh | FBPA Giardia inh | LmPK inhibitor | CHX counter
COc1ccc(C2=NS(=O)(=O)N(C)C(C(=O)Nc3ccc4c(c3)OCO4)=C2)cc1 | 8 | -11% | -14% | -5% | -2
Cc1ccc(CC(=O)O/N=C(\N)Cc2ccc([N+](=O)[O-])cc2)cc1 | -9 | -12% | -2% | 2% | -3
C=CCCC/C=C(/C)C(OCc1ccc(OC)cc1)C(CC/C=C(\C)C(N)=O)OC (stereo unspecified) | / | / | -3%[12.9 µM] | / | /
CCCC(=O)c1ccc(N2CCN(S(=O)(=O)c3ccccc3)CC2)c(F)c1 | -5 | -8% | 11% | 2% | 1
CC(C)CC(=O)N1CCN(Cc2cccc(F)c2)CC1 | -11 | 0% | ? | -10% | -2
O=C(NCc1ccccn1)Nc1ccc(F)cc1F | 8 | 5% | 3% | -3% | 9
O=C(O)c1ccc(/C=C2/SC(=S)N(Cc3ccccc3)C2=O)cc1 | -11 | 7% | 2% | -1% | -2
O=S(=O)(Nc1ccc2nc(C(F)(F)F)[nH]c2c1)c1ccccc1 | -15 | 5% | -26% | 0% | -1
O=C(O)C1Cc2ccccc2CN1C(=O)c1ccco1 (stereo unspecified) | / | 8% | -3% | 20% | 12*
Cc1cccc(OCc2nnc(SCC(=O)O)n2Cc2ccccc2)c1 | -6 | 2% | ? | 3% | -2
Clc1ccc(/C=C/c2ncc3ccccn23)cc1 | 83* | -32% | -3% | 3% | 33*
CN1CCN(c2ncc3nc(-c4ccc(Cl)cc4)c(=O)n(C4CC4)c3n2)CC1 | / | / | -3% | / | /
CC1CCCN(CC(=O)c2ccc(Cl)c(Cl)c2)C1 (stereo unspecified) | -2 | / | 1% | 6% | 1
COC(=O)C1CCN(Cc2ccc(OCCCN3CCN(c4ccc([N+](=O)[O-])cc4)CC3)cc2)CC1 | 20 | -6% | 2% | 1% | -2
O=C(Nc1cccc(O)c1)c1c(O)c2ccccc2[nH]c1=O | 38* | ? | 0% | 1% | 48*
CCCNc1c(NC(=O)C2CCC(C)CC2)c(=O)oc2ccccc12 (stereo unspecified) | -1 | 0% | / | 9% | -2
Cc1ccc(-c2nc3ccc(NS(=O)(=O)c4ccccc4)cc3[nH]2)o1 | 130* | 5% | -20% | 1% | 66*
CCN1CCCC1Cn1c(-c2ccccc2)nc2c(NCCOC)nc(C)nc21 (stereo unspecified) | / | / | 2% | / | /
CN1CCSc2ccc(C(=O)NCc3ccccc3F)cc21 | 35* | 1% | -13% | -2% | 28*
COc1ccccc1/C=C/C(=O)N1CCOCC1 | -4 | 7% | 8% | 4% | -1
CN(CCc1ccccn1)Cc1ccc(Cl)c(Cl)c1 | 15 | 11% | ? | 0% | 7
COc1ccc(-c2nc3cnc(N4CCOCC4)nc3n(-c3ccc(OC)cc3)c2=O)cc1 | / | / | -6% | / | /
COc1ccc(N2CC(C(=O)Nc3nnc(SCC(=O)NCc4ccco4)s3)CC2=O)cc1 (stereo unspecified) | -2 | 3% | / | -5% | -1
Clc1ccc(-n2ncc3c(N4CCCCCC4)ncnc32)cc1 | 33 | 14% | -1% | -6% | 21*
CSc1nnc(NC(=O)c2nc(S(=O)(=O)Cc3ccccc3)ncc2Cl)s1 | 68* | 14% | / | 0% | 54*
SMILES | Shiga inhibitor | NS1 function inh | FBPA Giardia inh | LmPK inhibitor | CHX counter
Oc1ccccc1/C=N/c1c(-c2ccco2)nc2ccccn12 | -10 | -42% | ? | ? | 6
CCC(CC)C(=O)Nc1cccc(C(=O)Nc2nccs2)c1 | -12 | 13% | 5% | -2% | 3
S=C(NC1CC1)N1CCN(C(=S)NC2CC2)CC1 | 7 | -5% | / | -10% | 28*
Fc1ccc(NC(=S)Nc2cccc3cnccc23)cc1 | 32 | / | 2.8µM* | 3% | 17*
Cc1ccc(OCc2cc(C(=O)N(CCO)Cc3cccs3)no2)cc1C | 160* | -29% | / | -1% | 51*
C=CCn1c(SCC(=O)Nc2nncs2)nnc1-c1ccco1 | -10 | -1% | -24% | 6% | -2
CS(=O)(=O)c1ccc(Cl)c(C(=O)NC2CCSc3ccccc32)c1 (stereo unspecified) | 37 | -1% | 13% | 0% | 22*
